Inconclusive results are not listed. Activity calls are given as the source filed them. Unless noted, calls follow the shape of the dose curve; as a rule, active = well fitted curve in the direction sought with a large enough effect in the repeat runs; inconclusive = weak or mixed curves; inactive = no such curve, though single readings can be large; an effect the other way counts as inactive or inconclusive.
Legend:
[1] = qHTS assay to identify aromatase inhibitors - cell viability counter screen (AID 743084);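 also: cells stimulated with testosterone during compound exposure; nearly all actives have a fitted effect of over 55% in size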
[2] = qHTS assay to identify small molecule that activate the aryl hydrocarbon receptor (AhR) signaling pathway - cell viability counter screen (AID 743086);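 also: HepG2 liver cells carrying the AhR DRE luciferase reporter; series mostly up to about 70 µM; nearly all actives have a fitted effect of over 45% in size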
Outline: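 HepG2-AhR-luc (HG2L7.5c1) cells, 4000/well, treated 24 h at 37 C with compound; viability measured as CellTiter-Fluor fluorescence after 30 min in the same wells as the luciferase read.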

[3] = target: Peroxisome proliferator-activated receptor gamma (Homo sapiens) (UniProt P37231); experiment: qHTS assay to identify small molecule agonists of the peroxisome proliferator-activated receptor gamma (PPARg) signaling pathway (AID 743094; active = well fitted activation curve with a large enough effect in the signal ratio in the repeat runs, not every such curve was filed as active; the % refers to the signal ratio)
Outline: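 HEK293H PPARg-bla cells, 5 h settle at 37C/5% CO2; compound (DMSO) 17 h, 37C; B/G FRET substrate 1 h RT; fluorescence intensity read-out. qHTS format.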

[4] = target: Peroxisome proliferator-activated receptor gamma (Homo sapiens) (UniProt P37231); experiment: qHTS assay to identify small molecule antagonists of the peroxisome proliferator-activated receptor gamma (PPARg) signaling pathway (AID 743191; calls by dose curve; also: series mostly up to about 63 µM; nearly all actives have a fitted effect of over 30% in size)
Outline: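 GeneBLAzer PPARg UAS-bla HEK293H cells, 5 h post-plating, exposed to compounds 17 h at 37C. LiveBLAzer B/G FRET substrate added for 1 h at room temperature; beta-lactamase reporter read by fluorescence intensity.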

[5] = qHTS assay to identify small molecule antagonists of the peroxisome proliferator-activated receptor gamma (PPARg) signaling pathway - cell viability counter screen (AID 743194); also: nearly all actives have a fitted effect of over 55% in size
Outline: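 Cytotoxicity counter screen in PPARg-bla HEK293H cells, same wells as reporter assay. Compounds plus 50 nM rosiglitazone (final) for 17 h at 37 C, then viability read by CellTiter-Glo luminescence.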

[6] = qHTS assay for small molecule agonists of the antioxidant response element (ARE) signaling pathway (AID 743202; active = well fitted activation curve with a large enough effect in the signal ratio in the repeat runs, not every such curve was filed as active; the % refers to the signal ratio)
Outline: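 HepG2 ARE-bla reporter line, 2,000 cells/well; 5 h preincubation 37 C/5% CO2; compound (DMSO) 16 h 37 C; B/G FRET substrate 2 h RT; fluorescence intensity.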

[7] = qHTS assay for small molecule agonists of the antioxidant response element (ARE) signaling pathway - cell viability counter screen (AID 743203; calls by dose curve; also: nearly all actives have a fitted effect of over 55% in size)
Outline: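 Luminescence read-out (CellTiter-Glo, 30 min at room temperature) measured cell viability in the same wells as the ARE beta-lactamase reporter. HepG2 ARE-bla cells were treated with compounds for 16 hrs at 37C/5% CO2.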

[8] = qHTS assay for small molecule activators of the heat shock response signaling pathway - cell viability counter screen (AID 743209); also: nearly all actives have a fitted effect of over 50% in size
Outline: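 HSE-bla HeLa; 1500 cells/well; overnight 37 C, 5% CO2; compound 5 h 37 C; LiveBLAzer B/G substrate 2.5 h RT; CellTiter-Glo 30 min RT; luminescence.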

[9] = qHTS assay to identify small molecule agonists of the peroxisome proliferator-activated receptor delta (PPARd) signaling pathway - cell viability counter screen (AID 743211); also: nearly all actives have a fitted effect of over 55% in size
Outline: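 PPARd-bla HEK293H cells (UAS-beta-lactamase reporter) were treated with compounds for 17 h at 37 C. Viability was then read in the same wells by CellTiter-Glo luminescence after 30 min at room temperature.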

[10] = target: Peroxisome proliferator-activated receptor delta (Homo sapiens) (UniProt Q03181); experiment: qHTS assay to identify small molecule agonists of the peroxisome proliferator-activated receptor delta (PPARd) signaling pathway (AID 743212; calls by dose curve)
Outline: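 Read-out: beta-lactamase FRET fluorescence after 2 h room-temperature incubation with LiveBLAzer B/G substrate. Cells were HEK293H carrying a UAS-bla reporter for PPARd, treated at 37 C with DMSO-dissolved compounds.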

[11] = qHTS assay to identify small molecule antagonists of the peroxisome proliferator-activated receptor delta (PPARd) signaling pathway - cell viability counter screen (AID 743213); also: nearly all actives have a fitted effect of over 50% in size
Outline: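 Viability counter-screen, qHTS format: PPARd-bla HEK293H, L165041 300 nM final, 17 h compound exposure at 37 C, CellTiter-Glo luminescence after 30 min RT.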

[12] = target: Peroxisome proliferator-activated receptor delta (Homo sapiens) (UniProt Q03181); experiment: qHTS assay to identify small molecule antagonists of the peroxisome proliferator-activated receptor delta (PPARd) signaling pathway (AID 743215; active = well fitted inhibition curve with a large enough effect in the signal ratio in the repeat runs, not every such curve was filed as active; the % refers to the signal ratio;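 also: cells stimulated with agonist L165041 at 300 nM final during compound exposure; series mostly up to about 62 µM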)
Outline: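 HEK293H GeneBLAzer PPARd UAS-bla reporter cells; cpd + L165041 300 nM final, 17 h 37 C; LiveBLAzer B/G FRET substrate 2 h RT; fluorescence intensity read-out. Antagonist mode.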

[13] = target: Bile acid receptor (Homo sapiens) (UniProt Q96RI1); experiment: qHTS assay to identify small molecule antagonists of the farnesoid-X-receptor (FXR) signaling pathway (AID 743217; active = well fitted inhibition curve with a large enough effect in the signal ratio in the repeat runs, not every such curve was filed as active; the % refers to the signal ratio)
Outline: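 Read-out: beta-lactamase FRET fluorescence (LiveBLAzer B/G substrate, 2 h, room temperature) in GeneBLAzer FXR-UAS-bla HEK 293T cells. Compounds were co-dosed with 50 uM chenodeoxycholic acid (final) and incubated 16 h at 37 °C.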

[14] = qHTS assay to identify small molecule agonists of the farnesoid-X-receptor (FXR) signaling pathway - cell viability counter screen (AID 743218); also: nearly all actives have a fitted effect of over 45% in size
Outline: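 Luminescence from CellTiter-Glo, read after 30 min at RT, reports viability of GeneBLAzer FXR-UAS-bla HEK 293T cells treated 16 h with compounds in the wells used for the beta-lactamase reporter.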

[15] = qHTS assay to identify small molecule antagonists of the farnesoid-X-receptor (FXR) signaling pathway - cell viability counter screen (AID 743221; active = well fitted cell-killing curve with a large enough effect in the repeat runs, not every such curve was filed as active; also: nearly all actives have a fitted effect of over 50% in size)
Outline: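 FXR-UAS-bla HEK 293T cells were treated with test compounds plus chenodeoxycholic acid (50 uM final) for 16 h at 37 C. Cell viability in the same wells was then read as CellTiter-Glo luminescence after 30 min at room temperature.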

[16] = target: Vitamin D3 receptor (Homo sapiens) (UniProt P11473); experiment: qHTS assay to identify small molecule agonists of the vitamin D receptor (VDR) signaling pathway (AID 743222; calls by dose curve)
Outline: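 Beta-lactamase reporter readout (LiveBLAzer B/G FRET, 2 h RT) in VDR-bla cells after 16 h compound treatment at 37C, 5% CO2; cells pre-incubated 4 h before pin transfer of DMSO solutions.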

[17] = target: Vitamin D3 receptor (Homo sapiens) (UniProt P11473); experiment: qHTS assay to identify small molecule antagonists of the vitamin D receptor (VDR) signaling pathway (AID 743223; active = well fitted inhibition curve with a large enough effect in the signal ratio in the repeat runs, not every such curve was filed as active; the % refers to the signal ratio)
Outline: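 VDR-bla cells were plated, incubated 4 h at 37C, then given compound and 1alpha,25-dihydroxyvitamin D3 (3 nM final). After 16 h at 37C, LiveBLAzer B/G FRET substrate was added for 2 h at room temperature and fluorescence read.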

[18] = qHTS assay for small molecule activators of the heat shock response signaling pathway (AID 743210; active = well fitted activation curve with a large enough effect in the signal ratio in the repeat runs, with a control signal flat, not every such curve was filed as active; the % refers to the signal ratio;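 also: HeLa cells with beta-lactamase reporter driven by heat shock elements; series mostly up to about 63 µM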)
Outline: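 Beta-lactamase reporter read-out: FRET substrate fluorescence after 2.5 h at RT, following 5 h compound treatment at 37 C of HeLa cells carrying HSE-driven bla reporter; quantitative HTS format.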

[19] = target: Aryl hydrocarbon receptor (Homo sapiens) (UniProt P35869); experiment: qHTS assay to identify small molecule that activate the aryl hydrocarbon receptor (AhR) signaling pathway (AID 743085);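 also: HG2L7.5c1 human HepG2 liver cells with stably integrated DRE-driven firefly reporter; series mostly up to about 70 µM; nearly all actives have a fitted effect of over 15% in size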
Outline: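 HepG2 cells (HG2L7.5c1) stably carrying a firefly luciferase reporter driven by 20 dioxin responsive elements were exposed to compound for 24 h at 37C after a 5 h settling period; luminescence rise (ONE-Glo) indicated activation.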

[20] = target: Bile acid receptor (Homo sapiens) (UniProt Q96RI1); experiment: qHTS assay to identify small molecule agonists of the farnesoid-X-receptor (FXR) signaling pathway (AID 743220; active = well fitted activation curve with a large enough effect in the signal ratio in the repeat runs, not every such curve was filed as active; the % refers to the signal ratio)
Outline: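 FXR-UAS-bla HEK 293T cells carrying a UAS-driven beta-lactamase reporter were plated for 5 h at 37C/5% CO2, then exposed to DMSO-dissolved Tox21 10K compounds for 16 h at 37C. A LiveBLAzer B/G FRET substrate was loaded for 2 h at room temperature before fluorescence reading.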

Measured: Potency

Sequence of Bile acid receptor (Homo sapiens) (Q96RI1 whole entry, looked up): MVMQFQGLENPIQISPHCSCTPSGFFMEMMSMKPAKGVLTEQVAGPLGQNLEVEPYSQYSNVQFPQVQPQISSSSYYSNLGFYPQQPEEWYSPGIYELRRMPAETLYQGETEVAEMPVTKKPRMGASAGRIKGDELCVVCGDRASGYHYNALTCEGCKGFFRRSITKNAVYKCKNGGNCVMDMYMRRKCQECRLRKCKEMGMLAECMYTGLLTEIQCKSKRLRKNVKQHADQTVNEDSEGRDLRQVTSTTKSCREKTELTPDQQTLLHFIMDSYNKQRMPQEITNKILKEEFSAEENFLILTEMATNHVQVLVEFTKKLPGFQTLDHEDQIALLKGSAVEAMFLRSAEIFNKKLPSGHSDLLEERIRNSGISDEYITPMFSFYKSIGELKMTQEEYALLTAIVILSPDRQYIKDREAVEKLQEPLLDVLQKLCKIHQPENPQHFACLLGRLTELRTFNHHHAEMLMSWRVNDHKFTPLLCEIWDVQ
Sequence of Peroxisome proliferator-activated receptor gamma (Homo sapiens) (P37231 whole entry, looked up): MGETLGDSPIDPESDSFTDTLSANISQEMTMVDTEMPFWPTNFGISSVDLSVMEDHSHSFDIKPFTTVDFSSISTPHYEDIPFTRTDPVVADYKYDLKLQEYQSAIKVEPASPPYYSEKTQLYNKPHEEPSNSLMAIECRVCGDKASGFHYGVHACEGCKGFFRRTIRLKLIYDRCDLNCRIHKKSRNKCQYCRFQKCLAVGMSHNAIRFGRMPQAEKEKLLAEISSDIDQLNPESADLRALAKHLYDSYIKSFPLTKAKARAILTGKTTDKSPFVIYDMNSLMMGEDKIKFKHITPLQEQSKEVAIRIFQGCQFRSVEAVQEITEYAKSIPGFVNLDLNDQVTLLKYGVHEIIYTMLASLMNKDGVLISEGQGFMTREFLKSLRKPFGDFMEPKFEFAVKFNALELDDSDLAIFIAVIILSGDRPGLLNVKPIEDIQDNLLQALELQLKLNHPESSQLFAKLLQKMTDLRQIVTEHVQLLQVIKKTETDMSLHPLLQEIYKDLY
Sequence of Vitamin D3 receptor (Homo sapiens) (P11473 whole entry, looked up): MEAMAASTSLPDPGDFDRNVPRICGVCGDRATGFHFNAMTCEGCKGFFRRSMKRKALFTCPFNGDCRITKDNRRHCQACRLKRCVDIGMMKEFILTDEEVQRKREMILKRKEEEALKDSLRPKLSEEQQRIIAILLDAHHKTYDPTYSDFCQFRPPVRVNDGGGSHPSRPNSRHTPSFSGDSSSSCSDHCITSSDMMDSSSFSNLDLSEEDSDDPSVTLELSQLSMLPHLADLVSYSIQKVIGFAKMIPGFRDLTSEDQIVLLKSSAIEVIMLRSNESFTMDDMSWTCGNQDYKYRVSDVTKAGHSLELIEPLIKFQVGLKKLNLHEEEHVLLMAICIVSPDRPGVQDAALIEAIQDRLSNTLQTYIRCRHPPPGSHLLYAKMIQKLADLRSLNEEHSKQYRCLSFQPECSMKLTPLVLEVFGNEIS
Sequence of Aryl hydrocarbon receptor (Homo sapiens) (P35869 whole entry, looked up): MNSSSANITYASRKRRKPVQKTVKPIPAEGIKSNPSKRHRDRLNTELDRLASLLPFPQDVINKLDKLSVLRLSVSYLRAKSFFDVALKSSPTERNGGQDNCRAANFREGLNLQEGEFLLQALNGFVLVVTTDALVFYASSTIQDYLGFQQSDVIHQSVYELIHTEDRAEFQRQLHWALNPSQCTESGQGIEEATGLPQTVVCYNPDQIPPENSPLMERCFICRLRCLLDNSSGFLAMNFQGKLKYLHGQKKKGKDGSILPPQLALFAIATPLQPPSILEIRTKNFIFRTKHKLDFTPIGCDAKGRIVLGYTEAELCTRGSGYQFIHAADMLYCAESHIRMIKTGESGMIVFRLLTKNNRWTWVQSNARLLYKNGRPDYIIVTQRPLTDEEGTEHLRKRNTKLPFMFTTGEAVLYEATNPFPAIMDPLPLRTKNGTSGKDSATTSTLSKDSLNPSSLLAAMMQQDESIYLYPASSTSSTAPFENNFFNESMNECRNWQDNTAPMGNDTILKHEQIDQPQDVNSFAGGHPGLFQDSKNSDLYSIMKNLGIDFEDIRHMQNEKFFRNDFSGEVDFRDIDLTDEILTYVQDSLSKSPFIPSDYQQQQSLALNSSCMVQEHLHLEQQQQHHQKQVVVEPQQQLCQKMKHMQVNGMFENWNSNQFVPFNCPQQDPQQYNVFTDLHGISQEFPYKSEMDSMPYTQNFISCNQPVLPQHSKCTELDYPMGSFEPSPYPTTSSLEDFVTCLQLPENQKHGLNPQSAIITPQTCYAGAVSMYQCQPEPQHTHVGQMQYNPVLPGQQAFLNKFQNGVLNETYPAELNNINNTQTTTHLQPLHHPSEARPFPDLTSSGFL
Sequence of Peroxisome proliferator-activated receptor delta (Homo sapiens) (Q03181 whole entry, looked up): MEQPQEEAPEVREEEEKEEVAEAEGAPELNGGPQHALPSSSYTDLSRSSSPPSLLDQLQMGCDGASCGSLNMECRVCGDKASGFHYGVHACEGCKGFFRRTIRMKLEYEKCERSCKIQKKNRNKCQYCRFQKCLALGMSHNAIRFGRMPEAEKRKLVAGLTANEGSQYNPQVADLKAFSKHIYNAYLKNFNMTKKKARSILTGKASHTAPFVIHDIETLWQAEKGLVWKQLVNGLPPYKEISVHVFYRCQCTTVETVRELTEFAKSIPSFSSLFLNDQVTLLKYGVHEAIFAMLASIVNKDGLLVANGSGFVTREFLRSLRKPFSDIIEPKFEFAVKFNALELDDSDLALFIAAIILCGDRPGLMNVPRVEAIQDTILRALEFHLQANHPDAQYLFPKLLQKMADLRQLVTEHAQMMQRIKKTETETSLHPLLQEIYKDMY

CC1(C)[C@H]2CC[C@](C)(C2)[C@H]1O
inactive: [1] | [2] | [3] | [4] | [5] | [6] | [7] | [8] | [9] | [10] | [11] | [12] | [13] | [14] | [15] | [16] | [17]

Cc1cc(-c2ccccc2)nnc1NCCN1CCOCC1
inactive: [1] | [2] | [3] | [4] | [5] | [6] | [7] | [8] | [18] | [9] | [10] | [14] | [15] | [16]

C=CC(=O)OCC1CCCO1 (stereo not drawn)
inactive: [1] | [19] | [3] | [4] | [7] | [9] | [10] | [11] | [12] | [13] | [14] | [20] | [15]

C[C@@H](O)C(=O)O
inactive: [1] | [19] | [2] | [5] | [6] | [7] | [8] | [18] | [9] | [10] | [11] | [13] | [14] | [20] | [15] | [16]

CCO[Si](CC)(OCC)OCC
inactive: [1] | [19] | [2] | [6] | [7] | [8] | [9] | [10] | [11] | [12] | [15] | [16]

C=C(C)[C@@H]1CC=C(C)CC1
inactive: [1] | [19] | [2] | [7] | [9] | [11] | [14] | [15]

OCC(O)CN1CCN(c2ccccc2)CC1 (stereo not drawn)
inactive: [1] | [19] | [3] | [4] | [6] | [7] | [8] | [9] | [10] | [11] | [13] | [14] | [15]

CC1=C(O)C(=O)C(C)O1 (stereo not drawn)
inactive: [1] | [19] | [2] | [5] | [6] | [7] | [8] | [18] | [9] | [11] | [12] | [13] | [20] | [15]

CC1CCc2c(N3CCC(O)CC3)c(F)cc3c(=O)c(C(=O)O)cn1c23 (stereo not drawn)
inactive: [1] | [19] | [2] | [3] | [7] | [8] | [18] | [9] | [10] | [11] | [12] | [14] | [15] | [17]

CCCC(=O)OC/C=C(\C)CCC=C(C)C
inactive: [1] | [2] | [3] | [4] | [5] | [6] | [7] | [8] | [18] | [9] | [11] | [13] | [14] | [20] | [15] | [16] | [17]

C=CCSSCCC
inactive: [1] | [2] | [3] | [4] | [6] | [7] | [8] | [9] | [10] | [11] | [12] | [14] | [15] | [16] | [17]

COS(=O)(=O)O
inactive: [1] | [19] | [2] | [5] | [6] | [7] | [8] | [9] | [11] | [20] | [15] | [16] | [17]

C=Cc1ccc(C(C)(C)C)cc1
inactive: [1] | [19] | [2] | [3] | [6] | [7] | [9] | [10] | [11] | [13] | [14] | [20] | [15]

O=C[O][Al]([O]C=O)[O]C=O
inactive: [1] | [19] | [2] | [5] | [6] | [7] | [8] | [18] | [9] | [10] | [11] | [12] | [13] | [14] | [20] | [15] | [16]

C/C(CC(C)C)=N\O
inactive: [1] | [19] | [2] | [6] | [7] | [8] | [18] | [9] | [10] | [11] | [12] | [14] | [15] | [16]

CC(C)(CO)C(O)C(=O)NCCCO (stereo not drawn)
inactive: [1] | [19] | [2] | [6] | [8] | [9] | [10] | [11] | [12] | [13] | [14] | [20] | [15] | [16] | [17]

COc1nc(N)nc2nc[nH]c12
inactive: [1] | [2] | [3] | [4] | [5] | [6] | [7] | [8] | [18] | [10] | [11] | [12] | [15]

[O]=[Mo](=[O])=[O]
inactive: [1] | [19] | [2] | [5] | [6] | [7] | [18] | [10] | [11] | [15] | [16] | [17]

Cc1ccnc(N)c1
inactive: [1] | [2] | [3] | [4] | [6] | [7] | [8] | [18] | [9] | [11] | [13] | [14] | [15]

c1ccc2c(CC3=NCCN3)cccc2c1
inactive: [1] | [2] | [3] | [4] | [5] | [6] | [7] | [8] | [18] | [9] | [10] | [11] | [12] | [14] | [15]
